Results on ten molecules are retold here after PubChem BioAssay (NCI).

A short description of experiment [1]: NCI Yeast Anticancer Drug Screen. Data for the rad50 strain (AID 155).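 Further: 0% = growth of vehicle-only cultures of the same strain.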 Particulars: S. cerevisiae rad50 strain growth inhibition, active compounds read high. The method, boiled down:
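Relative growth inhibition (compound vs vehicle) was measured in yeast with a defined repair-gene alteration.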

Experiment [2] is described as follows: NCI Yeast Anticancer Drug Screen. Data for the mec2-1 strain (AID 157). Particulars: S. cerevisiae mec2-1 strain, active compounds read high. The procedure, abridged: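 Growth inhibition is read against vehicle-treated controls after compound exposure of the mec2-1 yeast strain, which is defective in DNA damage repair or cell cycle control.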
Experiment [3] can be described thus: NCI Yeast Anticancer Drug Screen. Data for the sgs1 mgt1 strain (AID 161).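 Further: 0% = growth of cultures given vehicle only.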 Particulars: S. cerevisiae sgs1 mgt1 strain, active compounds read high. The procedure, abridged:
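Yeast cells carrying a defined DNA-repair defect were exposed to test compounds. Growth inhibition was measured relative to vehicle-treated controls.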

Experiment [4] can be described thus: NCI Yeast Anticancer Drug Screen. Data for the cln2 rad14 strain (AID 165).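 Further: 0% = growth equal to vehicle treated cultures.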 Particulars: S. cerevisiae cln2 rad14 strain, active compounds read high. The procedure, abridged:
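Growth inhibition, relative to vehicle-treated controls, is the read-out. The test organism is a yeast strain with defined genetic alterations, cln2 rad14.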

The nature of experiment [5]: NCI Yeast Anticancer Drug Screen. Data for the bub3 strain (AID 167). Particulars: S. cerevisiae bub3 mutant strain, active compounds read high. The method, boiled down: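 Screening used yeast with an engineered genetic alteration affecting cell cycle control. Compound-exposed cultures were compared with vehicle cultures, and reduced growth was taken as inhibition.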
A short description of experiment [6]: NCI Yeast Anticancer Drug Screen. Data for the mlh1 rad18 strain (AID 175). Particulars: S. cerevisiae mlh1 rad18 strain growth inhibition, active compounds read high. The method, boiled down:
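Cells of a genetically altered yeast strain, deficient in DNA damage repair, were treated with compound. Their growth was then compared with that of vehicle-treated cultures to give inhibition.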

Setting [7] is: at 5.0 µM (retest, dose inferred, filed as 0.5).
The mark [8] stands for this setting: at 50.0 µM (retest, dose inferred, filed as 5.0).

This is part of a sample that, as a whole, favours compounds with a hit. Of some 79,000 tested, about 15% had one in any assay. Unmarked numbers belong to inactive results. Activity calls are given as the source filed them. No stated cut-off is given here; in the data, active means growth inhibition above about 70%; inactive means the rest.

For the molecule `Oc1c(I)cc(Cl)c2cccnc12`, the growth inhibition in experiment [1] (setting [7]) is 64%; in experiment [1] (setting [8]), 96% (active); in experiment [1] (at 50.0 µM), 97.2% (active); in experiment [2] (setting [7]), 63%; in experiment [2] (setting [8]), 97% (active); in experiment [2] (at 50.0 µM), 98.3% (active). Moreover, the growth inhibition in experiment [3] (setting [7]) is 46%; in experiment [3] (setting [8]), 97% (active); in experiment [3] (at 50.0 µM), 97.8% (active); in experiment [4] (setting [7]), 72% (active); in experiment [4] (setting [8]) it was 98% (active); in experiment [4] (at 50.0 µM) it was 96.8% (active). Further, the growth inhibition in experiment [5] (setting [7]) is 39%; in experiment [5] (setting [8]), 96% (active); in experiment [5] (at 50.0 µM), 98.8% (active); in experiment [6] (setting [7]), 74% (active); in experiment [6] (setting [8]) it was 95% (active); in experiment [6] (at 50.0 µM), 98% (active).
As to `O=C1CC(=S)NC(=S)N1`, the growth inhibition is -2% in experiment [1] (setting [7]); -6% in experiment [1] (setting [8]); 12.8% in experiment [1] (at 50.0 µM); 0% in experiment [2] (setting [7]); -1% in experiment [2] (setting [8]); -1.7% in experiment [2] (at 50.0 µM). The growth inhibition in experiment [3] (setting [7]) is -1%; in experiment [3] (setting [8]), -2%; in experiment [3] (at 50.0 µM), -15%; in experiment [4] (setting [7]), -5%; in experiment [4] (setting [8]) it was -6%; in experiment [4] (at 50.0 µM), -26%. Further, the growth inhibition in experiment [5] (setting [7]) was -2%; in experiment [5] (setting [8]), -8%; in experiment [5] (at 50.0 µM), -10.4%; in experiment [6] (setting [7]), -3%; in experiment [6] (setting [8]), -5%; in experiment [6] (at 50.0 µM), 40.2%.
Consider `CCN(CC)CCNc1c(C)ccc2cccnc12`, for which the growth inhibition in experiment [1] (setting [7]) is 0%; in experiment [1] (setting [8]), 7%; in experiment [1] (at 50.0 µM), 33.5%; in experiment [2] (setting [7]) it was -4%; in experiment [2] (setting [8]), -4%; in experiment [2] (at 50.0 µM), 35.9%. The growth inhibition was -2% in experiment [3] (setting [7]); -2% in experiment [3] (setting [8]); 29.4% in experiment [3] (at 50.0 µM); -1% in experiment [4] (setting [7]); -14% in experiment [4] (setting [8]); -29.2% in experiment [4] (at 50.0 µM). The growth inhibition in experiment [5] (setting [7]) was -1%; in experiment [5] (setting [8]), 2%; in experiment [5] (at 50.0 µM), 53.8%; in experiment [6] (setting [7]), 0%; in experiment [6] (setting [8]), 8%; in experiment [6] (at 50.0 µM), 51.5%.
Turning to `O=c1[nH]c2ccccc2nc1CBr`, the growth inhibition in experiment [1] (setting [7]) is 5%; in experiment [1] (setting [8]), 95% (active); in experiment [1] (at 50.0 µM) it was 30.9%; in experiment [2] (setting [7]), 16%; in experiment [2] (setting [8]), 99% (active); in experiment [2] (at 50.0 µM) it was 71.2% (active). In addition, the growth inhibition in experiment [3] (setting [7]) was 8%; in experiment [3] (setting [8]), 98% (active); in experiment [3] (at 50.0 µM), 91.2% (active); in experiment [4] (setting [7]) it was 0%; in experiment [4] (setting [8]) it was 95% (active); in experiment [4] (at 50.0 µM) it was 1.85%. Moreover, the growth inhibition is 14% in experiment [5] (setting [7]); 98% (active) in experiment [5] (setting [8]); 90.2% (active) in experiment [5] (at 50.0 µM); 16% in experiment [6] (setting [7]); 99% (active) in experiment [6] (setting [8]); 91.1% (active) in experiment [6] (at 50.0 µM).
As to `Nc1nc(N)c2nc(CNc3ccc(C(=O)NC(CCC(=O)O)C(=O)O)cc3)cnc2n1` (stereo not given), the growth inhibition in experiment [1] (setting [7]) is -4%; in experiment [1] (setting [8]), 30%; in experiment [1] (at 50.0 µM), 64.8%; in experiment [2] (setting [7]) it was -3%; in experiment [2] (setting [8]) it was 91% (active); in experiment [2] (at 50.0 µM) it was 97.8% (active). Moreover, the growth inhibition in experiment [3] (setting [7]) was -2%; in experiment [3] (setting [8]), -19%; in experiment [3] (at 50.0 µM), 34.5%; in experiment [4] (setting [7]), 5%; in experiment [4] (setting [8]) it was -47%; in experiment [4] (at 50.0 µM), -48.9%. Further, the growth inhibition is 0% in experiment [5] (setting [7]); -47% in experiment [5] (setting [8]); 74.8% (active) in experiment [5] (at 50.0 µM); -1% in experiment [6] (setting [7]); -19% in experiment [6] (setting [8]); 83.5% (active) in experiment [6] (at 50.0 µM).
Consider `COc1cc(C(c2cc3c(cc2O)OCO3)N2CCOCC2)cc(OC)c1OC` (stereo not given), for which the growth inhibition in experiment [1] (setting [7]) is 0%; in experiment [1] (setting [8]), 23%; in experiment [1] (at 50.0 µM), 35.5%; in experiment [2] (setting [7]), -23%; in experiment [2] (setting [8]), 13%; in experiment [2] (at 50.0 µM) it was 67.7%. The growth inhibition in experiment [3] (setting [7]) is -3%; in experiment [3] (setting [8]), 28%; in experiment [3] (at 50.0 µM), 17%; in experiment [4] (setting [7]) it was 4%; in experiment [4] (setting [8]), 8%; in experiment [4] (at 50.0 µM), 20.6%. Further, the growth inhibition in experiment [5] (setting [7]) was 2%; in experiment [5] (setting [8]) it was 11%; in experiment [5] (at 50.0 µM), 7.1%; in experiment [6] (setting [7]), -4%; in experiment [6] (setting [8]) it was 21%; in experiment [6] (at 50.0 µM) it was 19%.
With `C1CSCCCSCCCSCCCSCCCSC1`, the growth inhibition in experiment [1] (setting [7]) was 17%; in experiment [1] (setting [8]), 24%; in experiment [1] (at 50.0 µM), 31.2%; in experiment [2] (setting [7]) it was 8%; in experiment [2] (setting [8]), 17%; in experiment [2] (at 50.0 µM), 21.4%. In addition, the growth inhibition was 7% in experiment [3] (setting [7]); 20% in experiment [3] (setting [8]); 27.5% in experiment [3] (at 50.0 µM); 9% in experiment [4] (setting [7]); 22% in experiment [4] (setting [8]); 47.4% in experiment [4] (at 50.0 µM). For the same molecule, the growth inhibition is 22% in experiment [5] (setting [7]); 28% in experiment [5] (setting [8]); 25.1% in experiment [5] (at 50.0 µM); 15% in experiment [6] (setting [7]); 36% in experiment [6] (setting [8]); -10.8% in experiment [6] (at 50.0 µM).
In the case of `O=C(c1cccc(Cl)c1)c1ccc2ccccc2c1C(=O)O`, the growth inhibition is 10% in experiment [1] (setting [7]); 1% in experiment [1] (setting [8]); 12.3% in experiment [1] (at 50.0 µM); -8% in experiment [2] (setting [7]); 0% in experiment [2] (setting [8]); 45.9% in experiment [2] (at 50.0 µM). Moreover, the growth inhibition was -1% in experiment [3] (setting [7]); 1% in experiment [3] (setting [8]); 0.7% in experiment [3] (at 50.0 µM); -3% in experiment [4] (setting [7]); -1% in experiment [4] (setting [8]); 5.6% in experiment [4] (at 50.0 µM). For the same molecule, the growth inhibition is -6% in experiment [5] (setting [7]); 1% in experiment [5] (setting [8]); -1.5% in experiment [5] (at 50.0 µM); -6% in experiment [6] (setting [7]); 5% in experiment [6] (setting [8]); 5.75% in experiment [6] (at 50.0 µM).
As to `O=C(/C=C\c1cc(Br)ccc1O)/C=C/c1cc(Br)ccc1O`, the growth inhibition in experiment [1] (setting [7]) is 58%; in experiment [1] (setting [8]), 90% (active); in experiment [1] (at 50.0 µM), 76.8% (active); in experiment [2] (setting [7]), 95% (active); in experiment [2] (setting [8]) it was 91% (active); in experiment [2] (at 50.0 µM), 75.8% (active). Moreover, the growth inhibition in experiment [3] (setting [7]) was 80% (active); in experiment [3] (setting [8]), 91% (active); in experiment [3] (at 50.0 µM), 73.3% (active); in experiment [4] (setting [7]), 36%; in experiment [4] (setting [8]) it was 88% (active); in experiment [4] (at 50.0 µM) it was 36.4%. Besides, the growth inhibition is 95% (active) in experiment [5] (setting [7]); 91% (active) in experiment [5] (setting [8]); 89% (active) in experiment [5] (at 50.0 µM); 48% in experiment [6] (setting [7]); 86% (active) in experiment [6] (setting [8]); 75% (active) in experiment [6] (at 50.0 µM).
In the case of `CC(CCNCCC#N)CC(C)(C)C` (stereo not given), the growth inhibition in experiment [1] (setting [7]) is 6%; in experiment [1] (setting [8]) it was 66%; in experiment [1] (at 50.0 µM) it was 76.9% (active); in experiment [2] (setting [7]), -4%; in experiment [2] (setting [8]) it was 32%; in experiment [2] (at 50.0 µM), 47.8%. Further, the growth inhibition in experiment [3] (setting [7]) is 9%; in experiment [3] (setting [8]), 43%; in experiment [3] (at 50.0 µM), 86.2% (active); in experiment [4] (setting [7]), 7%; in experiment [4] (setting [8]), 33%; in experiment [4] (at 50.0 µM) it was 48.5%. Moreover, the growth inhibition was 7% in experiment [5] (setting [7]); 47% in experiment [5] (setting [8]); 63% in experiment [5] (at 50.0 µM); 12% in experiment [6] (setting [7]); 66% in experiment [6] (setting [8]); 68.8% in experiment [6] (at 50.0 µM).
